The source of these data is PubChem BioAssay (NCATS).

A number with no mark means an inactive call. Records with an inconclusive call do not appear. Calls of active or inactive are those of the source. Calls follow the shape of the dose curve; as a rule, active = well fitted curve in the direction sought with a large enough effect; inconclusive = small, poorly fitted or top-dose-only effect, or another doubt; inactive = no such curve, though single readings can be large; an effect the other way counts as inactive or inconclusive.

Assay [1] in a line: Primary fluorescence-based thiol-reactive (MSTI) qHTS assay for identification of artifact compounds. (AID 1845221). Also: nearly all actives have a fitted effect of over 65% in size. Also: potency is read from the fitted curve at half-maximal effect.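 As to activity change, negative = thiol reactive: series mostly up to about 54 µM; thiol-reactive compounds lower the probe fluorescence signal.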 The method, boiled down:
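In PBS pH 7.4 with 2% DMSO, each compound met 4 uM MSTI for one hour at ambient temperature, shielded from light, before fluorescence detection.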
In general terms: In qHTS, concentration-response curves come from the screen itself.

The test system of assay [2] is Nanoluciferase (engineered Oplophorus gracilirostris luciferase). The assay is described as follows: Primary Nanoluciferase (NLuc) qHTS assay for identification of artifact compounds. (AID 1845222).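 Also: series mostly up to about 54 µM; 0% = DMSO and -100% = no enzyme.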 In short, it runs like this:
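Luminescence read-out of secreted NLuc in S16 cell conditioned medium (1:55); compounds tested with 15 min RT preincubation, then Nano-Glo substrate 1:100, 5 min. % inhibition vs no-enzyme and DMSO controls, 4-parameter Hill fit.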

Consider `COCC(=O)N1CCc2cc(-c3csc(NC(=O)c4cc(OC)cc(OC)c4)n3)ccc21`, for which the Potency result in assay [1] and in assay [2] was “inactive” throughout.
Regarding `CC1=CCC2C(C)(CO)CCCC2(CO)C1CO` (configuration not stated), in assay [1], the Potency is 13.4 µM (active).
For the molecule `O=C1CC(c2ccc([N+](=O)[O-])cc2)=NN1c1ccccc1`, the Potency in assay [1] is 4.74 µM (active). Besides, the Potency result in assay [2] is “inactive”.
In the same order, the values of `Cc1cc(O)cc(Oc2cc(C)c(C(=O)O)c(O)c2)c1` are 3.36 µM (active) and “inactive”.
On the same counts, the results for `CO[C@@H](Cc1ccc(OCCc2nc(-c3ccccc3)oc2C)c2ccsc12)C(=O)O` are “inactive” and “inactive”.
In the same order, the values of `Cc1ccc2c(c1)C=Cc1cc(C)ccc1C2c1cn(Cc2ccc(C(=O)Nc3nn[nH]n3)o2)c(=O)[nH]c1=S` are “inactive” and “inactive”.
Consider `O=C(/C=C/c1c(C(=O)O)[nH]c2cc(Cl)cc(Cl)c12)Nc1ccccc1`, for which, in assay [1], the Potency entry is “inactive”.
For the molecule `OC[C@H]1O[C@@H](Oc2ccc(O)c3cccc(O)c23)[C@H](O)[C@@H](O)[C@@H]1O`, the Potency in assay [1] is 0.927 µM (active).
For the molecule `CC1CCC2C(C(=O)O)=CC3CC(C)(C)CC132` (configuration not stated), the Potency in assay [1] is 23.8 µM (active). In assay [2], the Potency result was “inactive”.
Consider `CCc1cc2c(=O)c(-c3nc4ccccc4s3)coc2c(CN2CCCCC2)c1O`, for which the Potency entry in assay [1] is “inactive”.
Turning to `C=C1CC2[C@]3(C)C(=C(O)C(=O)[C@@]2(C)[C@]2(C(=O)OC)C(=O)C(C)OC(=O)[C@@]12C)C(C)(C)C(=O)CC3O` (some centres not stated), the Potency result in assay [1] and in assay [2] was “inactive” throughout.
For the molecule `CC1(C)C[C@H]2C3=CCC4[C@@]5(C)CC[C@H](O[C@H]6O[C@H](C(=O)O)[C@@H](O)[C@H](O)[C@H]6O[C@H]6O[C@H](CO)[C@@H](O)[C@H](O)[C@H]6O[C@@H]6O[C@H](CO)[C@@H](O)[C@H](O)[C@H]6O)[C@](C)(CO)C5CC[C@@]4(C)[C@]3(C)CC[C@@]2(C)[C@H](O[C@@H]2OC[C@H](O)[C@H](OC3O[C@H](CO)[C@@H](O)[C@H](O)[C@H]3O)[C@H]2O)[C@@H]1O` (some centres not stated), the activity change, negative = thiol reactive in assay [1] was 48.1% [at 11.5 µM]. Moreover, the activity, negative = inhibition in assay [2] was 4.18% [at 11.6 µM].
As to `C[C@@H]1O[C@@H](O[C@@H]2[C@@H](O)[C@H](O[C@@H]3[C@@H](O)[C@@H](O)[C@H](O[C@H]4[C@H](OC(=O)[C@]56CCC(C)(C)C[C@H]5C5=CCC7[C@@]8(C)C[C@H](O)[C@H](O[C@@H]9O[C@H](C(=O)O)[C@@H](O)[C@H](O)[C@H]9O)[C@@](C)(CO)C8[C@H](O)C[C@@]7(C)[C@]5(C)CC6)OC[C@H](O)[C@@H]4O)O[C@H]3C)OC[C@H]2O)[C@H](O)[C@H](O)[C@H]1O` (some centres not stated), the activity change, negative = thiol reactive in assay [1] is 319% [at 11.5 µM].
Regarding `C[C@@H]1O[C@@H](O[C@H]2[C@H](O)[C@@H](O)[C@H](OC[C@H]3O[C@@H](OC(=O)[C@]45CCC(C)(C)C[C@H]4C4=CCC6[C@@]7(C)C[C@H](O)[C@H](O[C@@H]8O[C@H](CO)[C@@H](O)[C@H](O)[C@H]8O)[C@@](C)(C(=O)O)C7CC[C@@]6(C)[C@]4(C)CC5)[C@H](O[C@@H]4O[C@H](CO)[C@@H](O)[C@H](O)[C@H]4O)[C@@H](O)[C@@H]3O)O[C@@H]2CO)[C@H](O)[C@H](O)[C@H]1O` (some centres not stated), in assay [1], the activity change, negative = thiol reactive is 1.9% [at 11.5 µM]. In addition, in assay [2], the activity, negative = inhibition is 4.14% [at 11.6 µM].
`CC(C)c1cc2c(c(O)c1O[C@@H]1O[C@H](CO)[C@@H](O)[C@H](O)[C@H]1O)CC1(O)CCC(O)C(C)(C)C1CC2` (some centres not stated): in assay [1], the Potency is 9.22 µM (active). For the same molecule, in assay [2], the Potency entry was “inactive”.
In the same order, the values of `CN1C(=O)N[C@@H](Cc2c[nH]c3c(Cl)cccc23)C1=O` are “inactive” and “inactive”.
Regarding `O=C(Nc1cccnn1)N1CCC(=Cc2cccc(Oc3ccc(C(F)(F)F)cn3)c2)CC1`, the Potency entry in assay [1] and in assay [2] was “inactive” throughout.
With `Cc1nn(C)c2c1C(c1ccc(C(F)(F)F)cc1)C(C#N)=C(N)O2` (configuration not stated), the Potency in assay [1] is 6.7 µM (active).
As for `C[C@]12C=CC(=O)C=C1CC[C@@H]1[C@@H]2[C@@H](O)C[C@@]2(C)[C@H]1CC[C@]2(O)C(=O)COC(=O)CCC(=O)O`, the Potency result in assay [1] and in assay [2] was “inactive” in each case.
Regarding `O=S(=O)(NC1CCNCC1)c1cc(S(=O)(=O)c2ccccc2)ccc1C(F)(F)F`, the Potency result in assay [1] and in assay [2] was “inactive” throughout.
Consider `CCNC(=O)[C@@H]1CCCN1C(=O)[C@H](CCCN=C(N)N)NC(=O)[C@H](CC(C)C)NC(=O)[C@@H](C)NC(=O)[C@H](Cc1ccc(O)cc1)NC(=O)[C@H](CO)NC(=O)[C@H](Cc1c[nH]c2ccccc12)NC(=O)[C@H](Cc1cnc[nH]1)NC(=O)[C@@H]1CCC(=O)N1`, for which the Potency result in assay [1] and in assay [2] was “inactive” each time.
`C/C=C/C=C/C(CC(=O)O)Nc1ccc(C=O)cc1` (configuration not stated): the Potency in assay [1] was 4.74 µM (active).
